Results as given in PMC11006913.

Experiments:
Assay in all cases: PBM; 200 nM protein, PBS
Conditions in all cases: dsDNA, one strand shown
[1] = biological target: HESX1 (Homo sapiens, UniProt Q9UBX0 95-180, R165K)
[2] = biological target: HESX1 (Homo sapiens, UniProt Q9UBX0 95-180)
[3] = biological target: HESX1 (Homo sapiens, UniProt Q9UBX0 95-180, R109Q)
[4] = biological target: HESX1 (Homo sapiens, UniProt Q9UBX0 95-180, P111T)
[5] = biological target: HESX1 (Homo sapiens, UniProt Q9UBX0 95-180, F115L)
[6] = biological target: ALX1 (Homo sapiens, UniProt Q15699 118-204, L144V)
[7] = biological target: ALX1 (Homo sapiens, UniProt Q15699 118-204, L144R)
[8] = biological target: ALX1 (Homo sapiens, UniProt Q15699 118-204)
[9] = biological target: MSX2 (Homo sapiens, UniProt P35548 130-214, R199I)
[10] = biological target: PROP1 (Homo sapiens, UniProt O75360 56-141, R99H)
[11] = biological target: ALX3 (Homo sapiens, UniProt O95076 139-225, L168Q)
[12] = biological target: ALX3 (Homo sapiens, UniProt O95076 139-225, N203S)
[13] = biological target: PROP1 (Homo sapiens, UniProt O75360 56-141)
[14] = biological target: PROP1 (Homo sapiens, UniProt O75360 56-141, F88S)
PROP1 (Homo sapiens, UniProt O75360 56-141, F88S), sequence (O75360 56-141 F88S): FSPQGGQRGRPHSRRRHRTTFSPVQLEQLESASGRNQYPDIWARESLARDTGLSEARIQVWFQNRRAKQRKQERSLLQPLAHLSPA

HESX1 (Homo sapiens, UniProt Q9UBX0 95-180, R165K), sequence (Q9UBX0 95-180 R165K): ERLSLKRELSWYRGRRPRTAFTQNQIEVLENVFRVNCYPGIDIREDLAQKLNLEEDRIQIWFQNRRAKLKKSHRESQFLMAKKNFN
HESX1 (Homo sapiens, UniProt Q9UBX0 95-180, F115L), sequence (Q9UBX0 95-180 F115L): as the sequence (Q9UBX0 95-180 R165K) above, with F21L, K71R counted along it
HESX1 (Homo sapiens, UniProt Q9UBX0 95-180, P111T), sequence (Q9UBX0 95-180 P111T): as the sequence (Q9UBX0 95-180 R165K) above, with P17T, K71R counted along it
HESX1 (Homo sapiens, UniProt Q9UBX0 95-180, R109Q), sequence (Q9UBX0 95-180 R109Q): as the sequence (Q9UBX0 95-180 R165K) above, with R15Q, K71R counted along it
ALX1 (Homo sapiens, UniProt Q15699 118-204, L144R), sequence (Q15699 118-204 L144R): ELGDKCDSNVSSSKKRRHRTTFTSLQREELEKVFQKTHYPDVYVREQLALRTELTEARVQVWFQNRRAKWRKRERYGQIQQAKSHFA
ALX1 (Homo sapiens, UniProt Q15699 118-204), sequence (Q15699 118-204): as the sequence (Q15699 118-204 L144R) above, with R27L counted along it
ALX1 (Homo sapiens, UniProt Q15699 118-204, L144V), sequence (Q15699 118-204 L144V): as the sequence (Q15699 118-204 L144R) above, with R27V counted along it
HESX1 (Homo sapiens, UniProt Q9UBX0 95-180), sequence (Q9UBX0 95-180): as the sequence (Q9UBX0 95-180 R165K) above, with K71R counted along it
PROP1 (Homo sapiens, UniProt O75360 56-141, R99H), sequence (O75360 56-141 R99H): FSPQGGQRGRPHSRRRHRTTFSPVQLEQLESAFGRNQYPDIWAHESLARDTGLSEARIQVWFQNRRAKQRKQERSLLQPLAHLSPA
PROP1 (Homo sapiens, UniProt O75360 56-141), sequence (O75360 56-141): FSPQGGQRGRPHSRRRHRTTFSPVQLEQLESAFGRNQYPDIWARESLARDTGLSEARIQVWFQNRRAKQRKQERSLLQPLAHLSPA
ALX3 (Homo sapiens, UniProt O95076 139-225, N203S), sequence (O95076 139-225 N203S): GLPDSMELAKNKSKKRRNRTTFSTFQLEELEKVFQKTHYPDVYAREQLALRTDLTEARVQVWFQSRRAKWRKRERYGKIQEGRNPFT
MSX2, sequence (P35548 130-214 R199I): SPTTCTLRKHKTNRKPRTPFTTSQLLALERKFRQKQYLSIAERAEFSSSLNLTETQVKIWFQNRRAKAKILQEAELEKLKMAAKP
ALX3 (Homo sapiens, UniProt O95076 139-225, L168Q), sequence (O95076 139-225 L168Q): as the sequence (O95076 139-225 N203S) above, with L30Q, S65N counted along it

With CGCGTAGC the binding signal [1] was 6.51 upbm affinity estimate (log intensity, higher = more binding, comparable within an allelic series), the binding signal [2] was 6.55 upbm affinity estimate (log intensity, higher = more binding, comparable within an allelic series) and the binding signal [3] was 6.51 upbm affinity estimate (log intensity, higher = more binding, comparable within an allelic series). The binding signal [4] was 6.44 upbm affinity estimate (log intensity, higher = more binding, comparable within an allelic series) and the binding signal [5] was 6.54 upbm affinity estimate (log intensity, higher = more binding, comparable within an allelic series).
For GAGCTGGC, the binding signal [1] was 6.31 upbm affinity estimate (log intensity, higher = more binding, comparable within an allelic series), the binding signal [2] was 6.3 upbm affinity estimate (log intensity, higher = more binding, comparable within an allelic series) and the binding signal [3] was 6.49 upbm affinity estimate (log intensity, higher = more binding, comparable within an allelic series). For the same sequence, the binding signal [4] was 6.25 upbm affinity estimate (log intensity, higher = more binding, comparable within an allelic series) and the binding signal [5] was 6.47 upbm affinity estimate (log intensity, higher = more binding, comparable within an allelic series).
CCCGGCTC was tested, and the binding signal [1] was 6.39 upbm affinity estimate (log intensity, higher = more binding, comparable within an allelic series), the binding signal [2] was 6.47 upbm affinity estimate (log intensity, higher = more binding, comparable within an allelic series) and the binding signal [3] was 6.38 upbm affinity estimate (log intensity, higher = more binding, comparable within an allelic series). The binding signal [4] was 6.47 upbm affinity estimate (log intensity, higher = more binding, comparable within an allelic series) and the binding signal [5] was 6.5 upbm affinity estimate (log intensity, higher = more binding, comparable within an allelic series).
For GCAGGCGC, the binding signal [1] was 6.11 upbm affinity estimate (log intensity, higher = more binding, comparable within an allelic series), the binding signal [2] was 5.98 upbm affinity estimate (log intensity, higher = more binding, comparable within an allelic series) and the binding signal [6] was 5.82 upbm affinity estimate (log intensity, higher = more binding, comparable within an allelic series). The binding signal [7] was 5.84 upbm affinity estimate (log intensity, higher = more binding, comparable within an allelic series), the binding signal [3] was 6.31 upbm affinity estimate (log intensity, higher = more binding, comparable within an allelic series) and the binding signal [4] was 6.16 upbm affinity estimate (log intensity, higher = more binding, comparable within an allelic series). For the same sequence, the binding signal [5] was 6.37 upbm affinity estimate (log intensity, higher = more binding, comparable within an allelic series) and the binding signal [8] was 5.72 upbm affinity estimate (log intensity, higher = more binding, comparable within an allelic series).
With ACCGTCCG the binding signal [1] was 6.56 upbm affinity estimate (log intensity, higher = more binding, comparable within an allelic series), the binding signal [2] was 6.57 upbm affinity estimate (log intensity, higher = more binding, comparable within an allelic series) and the binding signal [3] was 6.49 upbm affinity estimate (log intensity, higher = more binding, comparable within an allelic series). The binding signal [4] was 6.5 upbm affinity estimate (log intensity, higher = more binding, comparable within an allelic series) and the binding signal [5] was 6.47 upbm affinity estimate (log intensity, higher = more binding, comparable within an allelic series).
In the case of CAGGCGCC, the binding signal [1] is reported as 6.55 upbm affinity estimate (log intensity, higher = more binding, comparable within an allelic series), the binding signal [2] is reported as 6.51 upbm affinity estimate (log intensity, higher = more binding, comparable within an allelic series) and the binding signal [3] is reported as 6.57 upbm affinity estimate (log intensity, higher = more binding, comparable within an allelic series). For the same sequence, the binding signal [4] was 6.52 upbm affinity estimate (log intensity, higher = more binding, comparable within an allelic series) and the binding signal [5] was 6.58 upbm affinity estimate (log intensity, higher = more binding, comparable within an allelic series).
AGGGTCCC was tested, and the binding signal [1] was 6.51 upbm affinity estimate (log intensity, higher = more binding, comparable within an allelic series), the binding signal [2] was 6.48 upbm affinity estimate (log intensity, higher = more binding, comparable within an allelic series) and the binding signal [3] was 6.45 upbm affinity estimate (log intensity, higher = more binding, comparable within an allelic series). The binding signal [4] was 6.51 upbm affinity estimate (log intensity, higher = more binding, comparable within an allelic series) and the binding signal [5] was 6.53 upbm affinity estimate (log intensity, higher = more binding, comparable within an allelic series).
With CCTAGCTC the binding signal [1] was 6.41 upbm affinity estimate (log intensity, higher = more binding, comparable within an allelic series), the binding signal [2] was 6.56 upbm affinity estimate (log intensity, higher = more binding, comparable within an allelic series) and the binding signal [3] was 6.57 upbm affinity estimate (log intensity, higher = more binding, comparable within an allelic series). The binding signal [4] was 6.46 upbm affinity estimate (log intensity, higher = more binding, comparable within an allelic series) and the binding signal [5] was 6.62 upbm affinity estimate (log intensity, higher = more binding, comparable within an allelic series).
For ACGCTGCG, the binding signal [1] was 6.32 upbm affinity estimate (log intensity, higher = more binding, comparable within an allelic series), the binding signal [2] was 6.32 upbm affinity estimate (log intensity, higher = more binding, comparable within an allelic series) and the binding signal [6] was 6.28 upbm affinity estimate (log intensity, higher = more binding, comparable within an allelic series). For the same sequence, the binding signal [7] was 6.23 upbm affinity estimate (log intensity, higher = more binding, comparable within an allelic series), the binding signal [3] was 6.51 upbm affinity estimate (log intensity, higher = more binding, comparable within an allelic series) and the binding signal [4] was 6.42 upbm affinity estimate (log intensity, higher = more binding, comparable within an allelic series). The binding signal [5] was 6.51 upbm affinity estimate (log intensity, higher = more binding, comparable within an allelic series) and the binding signal [8] was 6.21 upbm affinity estimate (log intensity, higher = more binding, comparable within an allelic series).
For ACAATTAT, the binding signal [1] was 11.8 upbm affinity estimate (log intensity, higher = more binding, comparable within an allelic series), the binding signal [2] was 12.1 upbm affinity estimate (log intensity, higher = more binding, comparable within an allelic series) and the binding signal [9] was 12.6 upbm affinity estimate (log intensity, higher = more binding, comparable within an allelic series). The binding signal [3] was 8.44 upbm affinity estimate (log intensity, higher = more binding, comparable within an allelic series), the binding signal [10] was 10.8 upbm affinity estimate (log intensity, higher = more binding, comparable within an allelic series) and the binding signal [11] was 10.2 upbm affinity estimate (log intensity, higher = more binding, comparable within an allelic series). The binding signal [4] was 10.3 upbm affinity estimate (log intensity, higher = more binding, comparable within an allelic series), the binding signal [5] was 7.61 upbm affinity estimate (log intensity, higher = more binding, comparable within an allelic series) and the binding signal [12] was 8.71 upbm affinity estimate (log intensity, higher = more binding, comparable within an allelic series).
In the case of CTGCATTA, the binding signal [1] is reported as 7.23 upbm affinity estimate (log intensity, higher = more binding, comparable within an allelic series), the binding signal [2] is reported as 7.34 upbm affinity estimate (log intensity, higher = more binding, comparable within an allelic series) and the binding signal [6] is reported as 8.85 upbm affinity estimate (log intensity, higher = more binding, comparable within an allelic series). The binding signal [7] was 8.64 upbm affinity estimate (log intensity, higher = more binding, comparable within an allelic series), the binding signal [4] was 7.12 upbm affinity estimate (log intensity, higher = more binding, comparable within an allelic series) and the binding signal [5] was 6.71 upbm affinity estimate (log intensity, higher = more binding, comparable within an allelic series). For the same sequence, the binding signal [8] was 9.15 upbm affinity estimate (log intensity, higher = more binding, comparable within an allelic series).
In the case of CCCCCAGC, the binding signal [1] is reported as 6.28 upbm affinity estimate (log intensity, higher = more binding, comparable within an allelic series), the binding signal [2] is reported as 6.22 upbm affinity estimate (log intensity, higher = more binding, comparable within an allelic series) and the binding signal [3] is reported as 6.3 upbm affinity estimate (log intensity, higher = more binding, comparable within an allelic series). For the same sequence, the binding signal [4] was 6.31 upbm affinity estimate (log intensity, higher = more binding, comparable within an allelic series) and the binding signal [5] was 6.46 upbm affinity estimate (log intensity, higher = more binding, comparable within an allelic series).
GCGAGCGC was tested, and the binding signal [1] was 6.46 upbm affinity estimate (log intensity, higher = more binding, comparable within an allelic series), the binding signal [2] was 6.44 upbm affinity estimate (log intensity, higher = more binding, comparable within an allelic series) and the binding signal [13] was 6.62 upbm affinity estimate (log intensity, higher = more binding, comparable within an allelic series). For the same sequence, the binding signal [3] was 6.48 upbm affinity estimate (log intensity, higher = more binding, comparable within an allelic series), the binding signal [10] was 6.66 upbm affinity estimate (log intensity, higher = more binding, comparable within an allelic series) and the binding signal [4] was 6.41 upbm affinity estimate (log intensity, higher = more binding, comparable within an allelic series). For the same sequence, the binding signal [14] was 6.75 upbm affinity estimate (log intensity, higher = more binding, comparable within an allelic series) and the binding signal [5] was 6.54 upbm affinity estimate (log intensity, higher = more binding, comparable within an allelic series).
